Sm TGR inh: S. mansoni TGR enzyme inhibition; Q962Y6; purified TGR, DTNB reduction, TNB absorbance 405 nm; Potency, µM (series often up to 114 µM), usual class: inhibitors; hit rate 3% among 360,000; AID 485364; further: nearly all actives have a fitted effect of over 60% in size
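First, TGR (20 nM dispensed) and NADPH were mixed with compound. Second, a 15 min room-temperature incubation followed. Third, further NADPH and then DTNB were added to start the reaction. Finally, TNB absorbance was monitored kinetically.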
Pf growth 48h: P. falciparum growth inhibition at 48 hours (one generation) | P. falciparum luciferase growth in erythrocytes, 48 h | Potency, µM (series often up to 28.7 µM), usual class: inhibitors | hit rate 5.9% among 310,000 | AID 504832
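Here the parasites carry a stable luciferase gene and grow inside erythrocytes in Albumax-based RPMI medium with compound for one erythrocytic cycle. Activity is scored as loss of luminescent signal.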
Pf growth 96h: P. falciparum growth inhibition at 96 hours | P. falciparum luciferase reporter growth, 96 h | hit rate 6.9% among 320,000 | AID 504834 | Potency, µM (top dose mostly 28.7 µM), actives largely listed as inhibitors
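Delayed-death screen, second-generation endpoint: infected erythrocytes, 2% hematocrit, 0.05% parasitemia final; 96 hours at 37 C, 5% CO2; luciferase detection reagent; luminescence decrease equals reduced growth.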
FBPA Giardia inh: inhibitors of Giardia lamblia fructose-1,6-bisphosphate aldolase. A8B2U2. hit rate 0.71% among 290,000. purified Giardia FBPA. Potency, µM (top dose mostly 59.6 µM), usual class: inhibitors; further: nearly all actives have a fitted effect of over 55% in size
Target sequence (A8B2U2 whole entry, looked up): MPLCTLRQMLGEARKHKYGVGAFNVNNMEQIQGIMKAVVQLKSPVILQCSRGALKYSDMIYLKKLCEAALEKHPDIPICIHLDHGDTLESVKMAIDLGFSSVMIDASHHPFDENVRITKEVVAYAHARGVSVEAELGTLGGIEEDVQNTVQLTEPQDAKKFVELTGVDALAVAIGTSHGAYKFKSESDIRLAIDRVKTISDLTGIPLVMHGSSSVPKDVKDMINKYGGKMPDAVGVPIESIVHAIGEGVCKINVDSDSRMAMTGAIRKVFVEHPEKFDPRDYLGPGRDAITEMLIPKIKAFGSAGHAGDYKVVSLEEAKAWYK
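40 nM FBPA preincubated 10 min at RT with compound (up to 57.5 uM final), then substrate plus GAPDH/TPI/NAD/arsenate coupling and diaphorase/resazurin added. Fluorescence read after 20 min at RT, 525/598 nm.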
HCMV antiviral: blocks human cytomegalovirus replication | HFF cells, HCMV-luciferase reporter, 72 h; stronger effect = lower value | hit rate 4.5% among 410,000 | activity change, negative = inhibition, % at 57.5 µM; in the data active means activity change below about -60%; inconclusive means no clear call, values can overlap the other calls; inactive means above about -39%
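Steps: HFFs plated, 16 h 37C; compounds added; HCMV-luciferase added to MOI 1 PFU/cell; 72 h 37C; OneGlo reagent, 5 min room temperature; luminescence read, normalized to controls.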
Hits are given with their value; - = inactive; ? = inconclusive; . = no result given; [ ] = another dose, or the depositor's remark. A selection: hits, their analogues and other compounds. The true share with any hit is near 14%. Unless noted, the call rests on the fitted dose curve; in most records, active means well fitted curve in the direction sought with a large enough effect; inconclusive means small, poorly fitted or top-dose-only effect, or another doubt; inactive means no such curve, though single readings can be large; an effect the other way counts as inactive or inconclusive.

SMILES	Sm TGR inh	Pf growth 48h	Pf growth 96h	FBPA Giardia inh	HCMV antiviral
Cc1ccc(Nc2c3c(nc4nncn24)CCC3)cc1	?	.	.	.	-
O=S(=O)(NCC(c1ccco1)S(=O)(=O)c1cccs1)c1ccc(Cl)cc1 (centres undefined)	0.1µM	.	.	.	?
O=C(OCCOc1ccccc1)c1cccc(S(=O)(=O)N2CCOCC2)c1	-	?	?	.	-
Cc1cccc(C(=O)N2CCCC(N3CCN(c4ccccc4)CC3)C2)n1 (centres undefined)	-	-	?	-	-
CCCS(=O)(=O)c1cn2cccc(N)c2c1S(=O)(=O)CCC	22µM	-	-	?	-
CC(C)Oc1ccc(CNC(=O)CCCn2c(=O)c3cccn3c3cccnc32)cc1	-	.	.	.	-68
COCCNC(=O)[C@H](C)/C=C/C(NC(=O)OCc1ccccc1)c1ccc(C(=O)OC)cc1 (some centres undefined)	.	.	.	-	.
COc1ccc(Cl)cc1NC(=O)c1nnn(CC(=O)Nc2ccc3c(c2)OCO3)c1N	-	-	15µM	-	-
CC(C)(NO)/C(=N\O)c1ccc(Cl)cc1	-	-	-	-	-
CC(=O)Oc1ccccc1Cn1c(C)c(C(=O)NCc2ccccc2C(F)(F)F)sc1=O	.	.	.	.	-
O=C(CSc1nc(C(F)(F)F)cc(=O)[nH]1)Nc1cccc2ccccc12	-	-	-	.	-
CC(C)(C)C(=O)NC(=S)Nc1ccccc1C(=O)NC1CCCCC1	-	-	-	-	-
CCOc1ccccc1C(=O)N1CCC(c2nc3ccccc3o2)CC1	-	.	.	.	-
O=C(OCCN1CCCCC1)c1cccc(F)c1	-	-	5.9µM	-	-
CCOC(=O)CN1CC23C=CC(O2)C(C(=O)Nc2ccc(C(C)=O)cc2)C3C1=O (centres undefined)	-	-	11.7µM	-	-
COC(=O)[C@@]1(Sc2ccc(OC)cc2)CC(=O)N[C@@H]1c1ccc(OC(C)C)c(OC)c1	.	.	.	.	-
CCOC(=O)N1CCN(C(=O)c2cn(C)c3ccc(S(=O)(=O)N(C)C4CCCCC4)cc3c2=O)CC1	-	-	?	.	-
COc1cc(COCC(O)CN2CCN(CCN3C(=O)c4cccc5cccc(c45)C3=O)CC2)cc(OC)c1OC (centres undefined)	-	?	?	-	-75.5
COc1cc(/C=c2\sc3n(c2=O)C(c2ccccc2)C(c2ccccc2)=NN=3)ccc1O (centres undefined)	-	4.7µM	4.1µM	-	-
O=C(CN1CCC(NC(=O)c2ccco2)CC1)Nc1cccc2ccccc12	-	?	10µM	-	-
Cc1cc(C)n(CCCNC(=O)C(C)(C)Oc2ccc(Cl)cc2)n1	-	?	?	.	-
CN1CCN(c2ncnc3c2ncn3[C@H]2CN(Cc3ccc(-c4ccccc4)cc3)C[C@@H](CO)O2)CC1	.	.	.	.	-
CCOc1ccccc1C(=O)N1CCN(c2cccc(Cl)c2)CC1	-	?	.	-	-85
Cc1ccc(S(=O)(=O)NC(=O)C2(C)CCN2C(=O)c2ccccc2CCc2ccccc2)nc1 (centres undefined)	.	.	.	.	-
COC(=O)Cn1c(C)c(C#N)c2ccccc21	-	-	-	-	-
SMILES	Sm TGR inh	Pf growth 48h	Pf growth 96h	FBPA Giardia inh	HCMV antiviral
Cc1ccc(S(=O)(=O)NCCCCCC(=O)N(C)C)cc1	-	-	10µM	-[12.9 µM]	-
COc1ccc(-c2nc3cnc(OC)nc3n(Cc3cccs3)c2=O)cc1	.	.	.	-	.
O=C(c1ccc2oc(CCCc3ccccc3)nc2c1)N1CCCC(CCCO)C1 (centres undefined)	-	-	?	.	-61
Cc1c(C(=O)Nc2ccc3nc(N4CCOCC4)sc3c2)oc2ccccc12	-	10.4µM	?	.	-
O=C(Nc1cccnc1)c1ccc([N+](=O)[O-])s1	-	5.22µM	?	.	-84.4
Cc1ccc2[nH]c(=O)c(CN(CCc3ccccc3)C(c3nnnn3Cc3ccco3)C(C)C)cc2c1 (centres undefined)	-	3.29µM	?	-	-
CCOc1ccccc1NC(=O)Cn1nnc(C(=O)NCc2ccco2)c1N	-	-	.	-	-90
CC#CCN1c2ccccc2[C@]23C[C@@H](C(=O)OC)N(C(=O)C4CCC4)C2=NC(C(=O)OC)=C(C(=O)OC)[C@H]13	-	?	?	-[12.9 µM]	-75
Cc1nc(-c2ccccc2)cc(=O)[nH]1	-	-	-	-	-
COc1ccccc1C1C=C(c2ccc(Cl)cc2)Nc2nc(N3C(=O)CCC3=O)nn21 (centres undefined)	-	-	-	-	-
O=S(=O)(NCC(c1ccco1)S(=O)(=O)c1cccs1)c1ccc(F)c(C(F)(F)F)c1 (centres undefined)	0.1µM	.	.	.	-
COc1ccc(N=C2S/C(=C\c3ccc(OC(C)C(=O)O)c(OC)c3)C(=O)N2CCc2c[nH]c3ccccc23)cc1 (centres undefined)	-	?	1.7µM	-	-
C[C@H](NC(=O)[C@@H]1Cc2ccccc2CN1C(=O)OC(C)(C)C)C(=O)NCc1ccco1	39.8µM	?	?	.	-
COc1ccc(NC(=S)Nc2ccc3nccnc3c2)cc1	31.6µM	-	?	?	-
O=C(Nc1ccc(S(=O)(=O)NCc2ccccc2)cc1)C1CCCCC1	-	-	12µM	.	-
COc1cccc([C@@H]2Oc3ccc(OC)cc3/C(=N/OC[C@@H](O)COCc3ccco3)[C@@H]2O)c1	.	.	.	-[12.9 µM]	.
CC(=O)c1ccccc1NC(C(=O)Nc1ccc2c(c1)OCCO2)c1cccs1 (centres undefined)	.	.	.	.	-64
COc1ccc(NC(=O)CCC2CCCCC2)cc1S(=O)(=O)N1CCCCC1	-	?	?	-	-82
CCC1=C(OC(=O)N(CC)CC)N2C(=O)OC(=NCC3CC3)[C@]2(C)[C@H]2C1=CC[C@H]1C(=O)N(C)C(=O)[C@H]12	-	8.3µM	10µM	-	-
COc1ccc(C(=O)Nc2nc(-c3nnn(-c4ccc(F)cc4F)c3C)ns2)cc1	-	.	.	.	-103.8
Cc1c2cnn(-c3ccccc3)c(=O)c2c(C)n1CC(=O)NCCc1ccc(Cl)cc1	-	.	.	.	-
NC(=O)c1c(NC(=O)C2COc3ccccc3O2)sc2c1CCN(Cc1ccccc1)C2 (centres undefined)	-	-	-	-	-
N#C[C@@H](c1ccccc1)C1CCN(C(=O)c2ccco2)CC1	.	.	.	.	-
O=C(Cn1ncc2c3ccccc3n(Cc3cccc(Cl)c3)c2c1=O)NCc1cccs1	-	.	.	.	-
Cc1ccc(N2CCN(C(=O)C(=O)c3cccc(Br)c3)CC2)cc1	.	.	.	.	-
SMILES	Sm TGR inh	Pf growth 48h	Pf growth 96h	FBPA Giardia inh	HCMV antiviral
C=C(Br)Cn1c(CCC)nc2ccccc21	-	-	10µM	-	-
Cc1cccc(-c2cc3nc4c(c(N5CCCC(O)C5)n3n2)CCC4)c1 (centres undefined)	-	6.6µM	-	-	-
CCCC(=O)OCCNc1cc(Sc2nccn2C)c2nonc2c1[N+](=O)[O-]	0.4µM	?	-	-	-
CCSC1=N/C(=C\c2cccnc2)C(=O)N1c1ccccc1	-	-	?	-	-
COc1ccc2c(c1)c1c(c(=O)n(Cc3ccccc3)c(=O)n1CC(=O)Nc1cc(C)cc(C)c1)n2C	-	.	.	.	-
CN(C(=O)OC(C)(C)C)c1ccc(-c2nc3ccccc3s2)cc1	.	.	.	.	-95

Compound activity from PubChem BioAssay.
